A selection: hits, their analogues and other compounds. The true share with any hit is near 3.5%.
Anthrax LF prot = blocks Bacillus anthracis lethal factor protease; P15917; multiplex microsphere protease cleavage assay, LF; inhibition, % at 10 µM; 360,000 tested, 0.12% active
BoNT A protease = blocks Botulinum neurotoxin A light chain protease | multiplex microsphere protease substrate cleavage, flow cytometry | inhibition, % at 10 µM | 360,000 tested, 0.17% active | AID 588499
Bead autofluor = flagged as autofluorescent in microsphere protease counterscreen. compound autofluorescence counterscreen, microsphere flow cytometry; active compounds read high. fluorescence intensity (test concentration not listed). 360,000 tested, 3.1% active. AID 624483; in the data active = fluorescence intensity above about 16000; inconclusive = no clear call, values can overlap the other calls
BoNT-F LC inh = blocks Botulinum neurotoxin F light chain protease; Multiplex microsphere protease cleavage assay, flow cytometry; inhibition, % at 10 µM; 360,000 tested, 0.22% active; in the data active = inhibition above about 35%, passing the limit was not always enough; inconclusive = no clear call, values can overlap the other calls
Of the large screens only hits and unclear results are named; the others gave an inactive call. Cut-off read from the data, not from the text of the source, unless noted: active = inhibition above about 30%; inconclusive = no clear call, values can overlap the other calls; inactive = below that.

CC(C)(C)OC(=O)N1CCC[C@@H]1C(=O)N1CCC(C(=O)O)CC1	none
Cc1ccc(NC2CCCN(C(=O)C3CCCC3)C2)cc1C (configuration not stated)	none
Cc1ccc(NC(=O)CS(=O)CC(=O)N(CC(=O)NC2CCCC2)c2ccc3c(c2)OCCO3)cc1 (configuration not stated)	none
COc1ccccc1N(C(=O)NCc1ccccc1)C1=NCC(C)S1 (configuration not stated)	none
O=S(=O)(Cc1ccccc1)N1CCC(c2nc(-c3cccs3)no2)CC1	BoNT A protease inconclusive, Bead autofluor 18652
O=c1c2ccccc2sn1-c1ccccc1	BoNT A protease 70
Cc1c(C(=O)N2CCN(CCc3ccccc3)CC2)oc2ccccc12	Bead autofluor 24130
COc1ccc(Cn2c(CCC(=O)Nc3ccc(CC#N)cc3)nc3cccnc32)cc1	Bead autofluor 22433
O=C(CCC(=O)OCC(F)(F)C(F)F)Nc1ccc(F)cc1F	none
Cc1ccc(N=Cc2cc(Cl)cc(Cl)c2O)nc1	BoNT-F LC inh 35
CC1CCCCN1C(=O)c1ccc(S(=O)(=O)N2CCCCC2C)cc1 (configuration not stated)	none
CN(Cc1ccccc1)C(=O)c1ccc(Cc2cn(C)c3ccccc23)nc1	none
CCOc1ccc(-n2c(C)nnc2SCC(=O)N(CC)CC)cc1	Bead autofluor 19915
Cc1ccc(C(=O)Nc2nnc(-c3ccncc3)o2)cc1	none
NC(=O)CSc1nnc(-c2ccncc2)o1	none
Cc1ccc(C(=O)Nc2cnc3ccccn3c2=O)cc1	Bead autofluor 24404
O=C(/C=C/Nc1ccc([N+](=O)[O-])cc1Br)c1cccc2ccccc12	BoNT A protease 38
Cc1ccc(NC(=O)OCC(F)(F)C(F)F)cc1NC(=O)OCC(F)(F)C(F)F	BoNT A protease inconclusive, Bead autofluor 21692
O=C(COC(=O)c1ccc(Cl)s1)c1cc2ccccc2o1	Bead autofluor 20753
COCCCNC(=O)c1ccc2c(=O)n(C3CCCC3)c(=S)[nH]c2c1	Bead autofluor 18736
CCS(=O)(=O)N1CCC(C(=O)Oc2ccc(C(=O)OC)cc2)CC1	none
O=C(C[C@@H]1C/C=C\CC[C@@H](Cc2ccc(F)cc2)C(=O)OC[C@@H](Cc2ccccc2)NC1=O)NCCO	none
CC(C)c1ccc(NC(=O)CN(C)C2=NS(=O)(=O)c3ccccc32)cc1	none
COc1cccc(N2CC(C(=O)OC(C)C(=O)c3ccccc3)CC2=O)c1 (configuration not stated)	BoNT A protease inconclusive, Bead autofluor 22234
FC(F)C(F)(F)C1=CC(c2ccccc2)=NCCN1	none
COc1cc(CN=C(C)c2c(O)n(C)c(=O)n(C)c2=O)cc(OC)c1	none
Cc1cc(C(=O)Nc2sc3c(c2C#N)CCC3)no1	Bead autofluor 22362
O=C(CCC(=O)OCC(F)(F)C(F)F)Nc1ccc(Cl)cc1	BoNT A protease inconclusive, Bead autofluor 17876
Clc1nnc(N/N=C/c2ccccc2)c2ccccc12	Bead autofluor 16810
COc1ccc(NC(=O)C2OC3OC(C)(C)OC3C3OC(C)(C)OC23)cc1 (configuration not stated)	Bead autofluor 23845
COc1cccc(CNC(=O)C2CCN(S(=O)(=O)N3CCCCC3)CC2)c1	Bead autofluor 21716
O=C(Nc1c(-c2ccc3c(c2)OCO3)[nH][nH]c1=O)c1cnccn1	none
O=C1NC[C@H](Cc2ccccc2)N(CC2CCN(CCC34CC5CC(CC(C5)C3)C4)CC2)C1=O	none
Cc1nnsc1C(=O)Nc1ccccc1	none
COc1ccc(C2=NN(C(=O)c3cccc([N+](=O)[O-])c3)C(c3cccc([N+](=O)[O-])c3)C2)cc1 (configuration not stated)	Bead autofluor 19134
COCCOC(=O)c1c(C)n(C)c2ccc(OC(=O)c3ccco3)cc12	BoNT A protease inconclusive, Bead autofluor 22026
O=C(NCCCn1ccnc1)c1sc2cc([N+](=O)[O-])ccc2c1Cl	none
CCCCOc1cccc(-c2cc(C(=O)NNC(=S)NCC)c3ccccc3n2)c1	Bead autofluor 19871
CN(Cc1ccccc1)C(=O)c1ccc(NC(=O)Cc2cccc(NC(=O)C3CCCN(C(=O)C4CCC4)C3)c2)cc1 (configuration not stated)	none
COc1cccc(-c2nc(CS(=O)(=O)CC(=O)NCCCc3ccccc3)c(C)o2)c1	none
NC(=O)c1c(NC(=O)CSc2nc3c(c(C(F)(F)F)n2)CCc2ccccc2-3)sc2c1CCCC2	none
CC1CC(=O)c2cnc(Nc3ccccc3)nc2C1 (configuration not stated)	Bead autofluor 22489
Cn1c(NCc2cccs2)nc2ccccc21	none
O=C(Nc1ccccc1)c1cccnc1N1CCCC1	BoNT A protease inconclusive, Bead autofluor 17182
CN1CCN(c2ccccc2NC(=O)COc2ccc(Br)cc2)CC1	Bead autofluor 21142
CCc1nc(SCC(=O)NNC(=O)C(C)C)c2ccccc2n1	BoNT A protease inconclusive, Bead autofluor inconclusive, BoNT-F LC inh inconclusive
CSc1ccccc1NC(=O)c1ccco1	Bead autofluor 22329
O=C1CC(=Nc2ccc([N+](=O)[O-])cc2)NN1c1c(Cl)cc(Cl)cc1Cl	none
CN(C(=O)C1Cc2c(-c3ccc(Cl)cc3)ccnc2O1)c1ccccc1 (configuration not stated)	none
O=C(N/N=C/c1ccco1)c1cnccn1	none
O=C(Cc1cccs1)Nc1ccc(S(=O)(=O)Nc2ncccn2)cc1	none
C/C(=C/C(=O)NCc1ccccc1)C(=O)O	Bead autofluor 22169
Cc1c(NC(C)c2ccccc2O)c(=O)n(-c2ccccc2)n1C (configuration not stated)	Bead autofluor 24008
CCN(C1CCCCC1)S(=O)(=O)CCNC(=O)c1ccc(OC)cc1	none
COc1cc2nc(SCc3ccc(C(F)(F)F)cc3)n(Cc3cccs3)c(=N)c2cc1OC	none
O=C(NCc1cccnc1)C1CCN(S(=O)(=O)c2cccs2)CC1	Bead autofluor 23889
COc1ccc(C2(CNC(=O)/C=C/c3ccco3)CCCC2)cc1OC	Bead autofluor 19955
COc1ccccc1N1CCN(C(c2cc3cc(C)ccc3[nH]c2=O)c2nnnn2C2CCCC2)CC1 (configuration not stated)	Bead autofluor 21854
Cc1sc(NC(=S)NC(=O)c2ccccc2)c(C#N)c1C	none
CSc1ccccc1C(=O)Nc1ccc(C)c(C)c1	BoNT A protease inconclusive, Bead autofluor 16135
Cc1ccccc1-c1nc2sc(-c3ccccc3)cc2c(=O)o1	BoNT A protease inconclusive, Bead autofluor 17440
Cc1ccc(CNC(=O)CCCOc2cc(=O)n(C)c3ccccc23)o1	none
C=CCn1c(Cc2cccs2)nnc1SCC(=O)c1ccc(F)cc1	none
CC(=O)OC1(C(F)(F)F)Oc2ccccc2NC1=O (configuration not stated)	BoNT A protease inconclusive, Bead autofluor 18158
CC1(C(=O)Nc2ccc(Cl)cc2)Cc2c(-c3ccc(C(N)=O)cc3)ccnc2O1 (configuration not stated)	none
O=C(NCCCc1ccccc1)C1CC(=O)N(c2ccc3c(c2)OCCO3)C1 (configuration not stated)	BoNT A protease inconclusive, Bead autofluor 20162

Assay outcomes (PubChem)
